The list is not random: actives were taken first. Their share in the collection is about 1.5%.
LNCaP diff act: promotes differentiation of LNCaP prostate cells; flow cytometry side scatter, 4 d; 0.56% of 24,000 active; side scatter shift, % at 10 µM; AID 795;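 active = side scatter shift above 30%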;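 also: androgen-responsive LNCaP prostate cancer cells in charcoal-stripped serum medium; percent of cells past a gate set so DMSO wells show 10% shift; higher shift means more granular cells and more differentiation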
VLA-4 allo ag: allosterically activates the human VLA-4 integrin. Jurkat cells, LDV-FITC binding, flow cytometry. activation, % at 10 µM (by protocol). 24,000 tested, under 10 active. P13612. AID 528;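 active = fluorescent ligand binding to cells raised by more than 40% of the manganese-induced maximum; inconclusive = compound's own fluorescence above 85% of the ligand control signal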;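 also: 0% = ligand binding without compound and 100% = manganese-stimulated maximal binding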
VLA-4 antagonist: blocks LDV-FITC ligand binding to Mn2+-activated human VLA-4 integrin. P13612. Jurkat cells, LDV-FITC binding with Mn2+, flow cytometry; 100% = Mn2+-driven binding gain fully reversed. inhibition, % at 10 µM (by protocol). 0.2% of 24,000 active. AID 529;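 active = inhibition above 50%; inconclusive = compound itself fluorescent, judged against control cell fluorescence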;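 also: 0% = Mn2+ stimulated cells lacking compound and 100% = ligand binding without Mn2+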
Jurkat autofluor: counter-screen for VLA-4 integrin: compound autofluorescence in Jurkat cells | flow cytometry; stronger effect = higher value; 1 = vehicle-only cell background | fluorescence ratio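 (tested at 10 µM compound in the well)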 | 0.61% of 24,000 active;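 active = fluorescence ratio above 2.44, which is 1 plus 3 SD of all ratios; inconclusive = signal too bright to measure linearly, ratio around 10 or more; inactive = fluorescence ratio below 2.44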;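 also: green fluorescence of cells measured with 488 nm excitation and 530 nm emission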
Active calls of the source: *; ? = inconclusive; . = not tested or not shown.

SMILES	LNCaP diff act	VLA-4 allo ag	VLA-4 antagonist	Jurkat autofluor
O=C(Cn1nc(-c2ccc3c(c2)OCCO3)ccc1=O)Nc1ccc(N2CCOCC2)cc1	6.0	-27.0	96.0*	1
Cc1ccc(CN2C(=O)CCC2C(=O)NC(C)C)cc1 (centres undefined)	6.0	2.0	-3.0	0.98
CCOC(=O)Cn1c(=O)oc2cc(S(=O)(=O)NCc3cccs3)ccc21	9.0	?	?	1.39
COc1ccc(-c2nnc(NC(=O)c3ccc(S(=O)(=O)N4COCC4(C)C)cc3)o2)cc1	6.0	?	?	6.27*
COc1cccc2c1C(=O)c1c(O)c3c(c(O)c1C2=O)C[C@@](O)(C(=O)CO)C[C@@H]3O[C@H]1C[C@H](N)[C@H](O)[C@H](C)O1	5.0	?	?	6.26*
O=S(=O)(NCC(c1cccnc1)N1CCN(c2ccccc2)CC1)c1cc(F)ccc1F (centres undefined)	3.0	-0.3	-16.3	1.25
CCCCC1C(=O)N(c2ccccc2)N(c2ccccc2)C1=O	4.0	-43.3	80.0*	0.97
COc1ccc(S(=O)(=O)C(C#N)c2nc3ccccc3nc2N2CCCC(C)C2)cc1 (centres undefined)	9.0	?	?	2.95*
COC(=O)c1ccc2c(c1)NC(=O)C(N1CCCC1)S2 (centres undefined)	2.0	?	?	4.98*
Cc1ccc(C2C3CSCC=C3C(C#N)=C(N)C2(C#N)C#N)cc1 (centres undefined)	2.0	?	?	8.79*
CCN(CC)CCn1c(=N)n(CCO)c2ccccc21	2.0	-8.0	-1.0	1.13
CCCCCNC(=O)CCCCn1c(=O)[nH]c2cc(OCC)c(OCC)cc2c1=O	15.0	-10.5	77.7*	1
O=C1c2ccccc2-c2nccnc21	15.0	0.5	-17.0	1.09
Cc1ccc2c(c1)NC(=O)C(CC(=O)NCCCN1CCN(c3cc(Cl)ccc3C)CC1)O2 (centres undefined)	44.0*	-9.0	-3.0	1.01
CC(C)Cc1nc2oc3c(N4CCN(CCO)CC4)ncnc3c2c2c1CCCC2	32.0*	9.0	-15.5	0.95
CN(c1ccccc1)S(=O)(=O)c1ccc(C(=O)OCC(=O)N2CCOCC2)cc1	6.0	-1.0	6.5	1.07
O=C1C(C23CC4CC(CC(C4)C2)C3)C(=O)N(c2ccccc2)N1c1ccccc1	.	-6.0	41.0	1
CCOc1ccccc1N1CCN(c2nc(N)c(C#N)c(CC#N)c2C#N)CC1	4.0	?	?	5.24*
CCOc1ccc(C2c3c(oc4ccccc4c3=O)C(=O)N2c2ccc(C)cn2)cc1OC (centres undefined)	4.0	-1.0	-23.0	1.1
CCCOc1ccc(C(CC(=O)O)NC(=O)c2ccc3c(c2)OCO3)cc1 (centres undefined)	22.0	-9.0	88.0*	1.04
CCOC(=O)Cn1c(=O)oc2cc(S(=O)(=O)N3CCCC(C(=O)OCC)C3)ccc21 (centres undefined)	12.0	?	?	3.14*
COc1cccc(NS(=O)(=O)c2ccc(Br)s2)c1	12.0	?	?	2.86*
O=C(CN(Cc1ccco1)C(=O)c1cc(=O)[nH]c2ccccc12)Nc1ccccc1Br	13.0	-9.0	4.5	0.99
COc1ccc(C(CC(=O)O)NC(=O)C2CCCCC2)cc1 (centres undefined)	6.0	-4.0	40.0	1.05
Cc1ccc(NC(=O)CSc2nnc(Cn3c(=O)sc4ccccc43)n2C)cc1Cl	8.0	2.0	23.0	1.01
SMILES	LNCaP diff act	VLA-4 allo ag	VLA-4 antagonist	Jurkat autofluor
Nc1ccc(Nc2ccccc2N)cc1	0.0	?	?	5.23*
CN1CCN(c2cc3c(c4c2[nH]c2ccccc24)C(=O)CC(C)(C)C3)CC1	63.0*	-8.0	-6.0	1.09
CCc1nnc(NC(=O)c2ccc(S(=O)(=O)N(CCOC)CCOC)cc2)o1	7.0	?	?	3.61*
CCOC(=O)C1=C(C)Nc2nnnn2C1c1cccc(OC)c1OC (centres undefined)	8.0	-7.0	-4.0	0.99
CCOC(=O)C1=C(C)N=c2s/c(=C\c3cccn3C)c(=O)n2C1c1cccc(OC)c1OC (centres undefined)	11.0	?	?	7.77*
Cc1cccn2c(=O)c3cc(C(=O)N4c5ccccc5CC4C)n(C)c3nc12 (centres undefined)	10.0	?	?	2.7*
O=C(CN1C(=O)CSC1=O)Nc1ccc(N2CCOCC2)cc1	8.0	5.5	-12.5	1.02
CCCCOc1ccc(-c2nnn(CC(=O)NCc3ccco3)n2)cc1	22.0	3.5	-10.0	1.05
O=c1oc(-c2ccco2)nc2ccccc12	30.0*	-7.5	-2.0	1.05
C=C(C)C1Cc2c(C)nn(-c3nc(C)cc(C)n3)c2C1 (centres undefined)	10.0	-20.0	54.0*	1
CC1CCCN(C(=O)CSCC(=O)N=c2sc3ccccc3n2C)C1 (centres undefined)	8.0	3.0	3.0	0.96
COc1ccc2c(CC(=O)Nc3ccc(OC)c(NS(=O)(=O)c4ccc(F)cc4)c3)coc2c1	9.0	-3.5	-18.0	1.07
Cc1nnc(SCc2nc3ccccc3s2)n1-c1ccccc1	9.0	?	?	2.8*
CN1CC=C2C(C#N)=C(N)C(C#N)(C#N)C(Cc3ccccc3)C2C1 (centres undefined)	15.0	?	?	2.59*
CNC(=O)N(C1=NCC(C)(C)S1)c1ccc(F)c(Cl)c1	8.0	0.0	-9.0	0.99
CC(C)NC(=O)c1cnc(N2CCN(c3ccccn3)CC2)c2ccccc12	23.0	2.0	8.0	1.12
CC1(C)CC(=O)c2cc(OCC(=O)NCCCN3CCN(c4ccc(F)cc4)CC3)ccc2O1	25.0	-4.0	0.5	1.08
OC(Cn1cccn1)c1ccccc1 (centres undefined)	10.0	0.0	6.0	1.07
CCc1ccc(CNC(=O)CN2C(=O)COc3ccccc32)cc1	.	-3.0	52.0*	1.07
Cc1ccc(CSC2=NCCN2C(=O)C2CC2)cc1	8.0	0.7	-13.0	1.05
CCOc1ccccc1N1Cc2cc(C)c(C)cc2C1	4.0	0.5	-1.0	1.24
Cc1ccc(S(=O)(=O)C(C#N)c2nc3ccccc3nc2OC(C)C)cc1 (centres undefined)	8.0	0.5	0.5	1.14
CCOc1ccc(C(CC(=O)O)NC(=O)C23CC4CC(CC(C4)C2)C3)cc1 (centres undefined)	.	-20.0	111.0*	1
FC(F)(F)c1ccc(N2CCOCC2)c(Nc2nc3ccccc3n3cnnc23)c1	5.0	?	?	2.72*
O=C(NC(c1ccccc1)c1ccccc1)C1CCCN(S(=O)(=O)c2cnc[nH]2)C1 (centres undefined)	4.0	-6.0	7.0	1.05
SMILES	LNCaP diff act	VLA-4 allo ag	VLA-4 antagonist	Jurkat autofluor
Cc1cccn2c(=O)c3cc(C(=O)N4CCc5ccccc54)n(C)c3nc12	11.0	?	?	1.79
O=C(CSc1nnc(CNC(=O)c2ccccc2F)o1)c1ccccc1	3.0	3.0	7.0	1.05
CC1(C)CC(=O)C2=C(C1)Nc1ccccc1N=C2	16.0	-2.0	1.0	1.1
CC(C)n1c(=NC(=O)c2ccco2)c(C#N)cc2c(=O)n3ccccc3cc21	5.0	0.0	7.0	1.19
COC(=O)c1ccc(CSc2nc3ccccc3c(=O)n2Cc2ccco2)o1	7.0	-6.5	4.0	1.01
CCOC(=O)c1ccc(NS(=O)(=O)c2cccc3nsnc23)cc1	6.0	-2.3	0.3	1.09
CC(NC(=O)CN1C(=O)COc2ccccc21)c1ccccc1 (centres undefined)	6.0	6.0	-1.0	0.96

Bioassay records (PubChem BioAssay)
